Reference: the supplement of paper PMC8253809

Columns and labels:
Assay in all cases: growth inhibition (% activity, log2 RLU normalised to DMSO / staurosporine); higher = more growth inhibition
Settings in all cases: 33 µM
[1] = test system: DIPGX29 (H3.3 K27M diffuse intrinsic pontine glioma line)
Method in brief: (§1)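 Approved drugs were tested in triplicate at a single final concentration of about 33 μM for 7 days at 37 °C, 5% CO2, on pHGG cell lines and H9-derived neural stem cells. Readout was CellTiter-Glo luminescence, log2-transformed and scaled per plate to % activity between solvent and positive control wells. The median over replicates gives the growth-inhibition value.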

[2] = test system: DIPGX37 (H3.3 K27M diffuse intrinsic pontine glioma line)
Method in brief: as §1

[3] = test system: DIPGX7 (H3.3 K27M diffuse intrinsic pontine glioma line)
Method in brief: as §1

[4] = test system: DIPGX9 (diffuse intrinsic pontine glioma line)
Method in brief: as §1

[5] = test system: HGGX39 (paediatric high-grade glioma line)
Method in brief: as §1

[6] = test system: HGGX6 (H3.3 G34R paediatric high-grade glioma line)
Method in brief: as §1

[7] = test system: HNSC
Method in brief: as §1

[8] = test system: SUDIPGIV (diffuse intrinsic pontine glioma line)
Method in brief: as §1

[9] = test system: SUDIPGVI (diffuse intrinsic pontine glioma line)
Method in brief: as §1

[10] = test system: SUDIPGXIII (diffuse intrinsic pontine glioma line)
Method in brief: as §1

Row | SMILES | growth inhibition [1] [%] | growth inhibition [2] [%] | growth inhibition [3] [%] | growth inhibition [4] [%] | growth inhibition [5] [%] | growth inhibition [6] [%] | growth inhibition [7] [%] | growth inhibition [8] [%] | growth inhibition [9] [%] | growth inhibition [10] [%]
1 | CC(=O)OCC(=O)NCCCOc1cccc(CN2CCCCC2)c1 | -1.28 | 1.04 | -1.47 | -0.989 | -1.44 | 0.942 | -4.85 | -2.05 | -0.427 | -1.04
2 | [I-].[K+] | -0.931 | -0.668 | -0.00688 | -0.676 | 0.215 | -4.01 | 20.4 | -0.567 | -0.261 | -4.16
3 | CC(C)(O)c1ccccc1CC[C@@H](SCC1(CC(=O)O)CC1)c1cccc(/C=C/c2ccc3ccc(Cl)cc3n2)c1 | -0.862 | 0.461 | -2.4 | -1.33 | -0.172 | -2.63 | -3.15 | -1.21 | -0.324 | -15.7
4 | N[C@H](C(=O)O)[C@H](O)c1ccc(O)c(O)c1 | -1.91 | -2.48 | -1.18 | -0.989 | -1.97 | -1.74 | -3.73 | -1.1 | -1.43 | -4.54
5 | NCCCCCC(=O)O | 0.867 | 2.56 | 2.76 | 1.09 | 2.5 | 4.7 | 0.436 | 1.23 | 0.903 | -1.64
6 | CCCNC(=O)NS(=O)(=O)c1ccc(Cl)cc1 | 2.28 | 4.25 | 2.73 | 6.15 | 3.29 | 2.21 | 9.27 | 2.61 | 2.64 | 0.944
7 | CC[C@H]1OC(=O)[C@H](C)[C@@H](O[C@H]2C[C@@](C)(OC)[C@@H](O)[C@H](C)O2)[C@H](C)[C@@H](O[C@@H]2O[C@H](C)C[C@H](N(C)C)[C@H]2O)[C@](C)(O)C[C@@H](C)C(=O)[C@H](C)[C@@H](O)[C@]1(C)O | 0.288 | -2.96 | 0.845 | 0.939 | 1.08 | -0.333 | 2.65 | 1.14 | 2.66 | -1.2
8 | C=C1CCC(O)CC1=CC=C1CCCC2(C)C1CCC2C(C)CCCC(C)(C)O (stereo not given) | -0.0142 | 2.58 | 3.34 | -0.221 | 3.14 | 0.603 | -1.74 | 3.43 | -3.1 | -0.781
9 | COc1ccc([C@@H]2Sc3ccccc3N(CCN(C)C)C(=O)[C@@H]2OC(C)=O)cc1 | -1.14 | -1.86 | 0.795 | -0.923 | -2.92 | -0.0969 | -0.232 | -1.32 | -1.92 | 0.713
10 | c1ccc2c(c1)CCCC2C1=NCCN1 (stereo not given) | 1.99 | 2.84 | 1.62 | 2.1 | 2.48 | 2.7 | 8.78 | 3.45 | 2.93 | 0.717
11 | Cc1ccc(C(=O)c2ccc(CC(=O)O)n2C)cc1 | -0.189 | -0.055 | 0.146 | 0.57 | 0.449 | -0.641 | 2.18 | -4 | 1.82 | -0.302
12 | CCCN(CCC)CCc1cccc2c1CC(=O)N2 | -1.21 | -2.23 | 1.15 | 0.189 | 2.83 | -2.51 | 0.584 | 0.852 | 2.13 | -0.826
13 | CC1(C)O[C@@H]2C[C@H]3[C@@H]4C[C@H](F)C5=CC(=O)C=C[C@]5(C)[C@@]4(F)[C@@H](O)C[C@]3(C)[C@]2(C(=O)CO)O1 | 5.9 | 6.05 | 2.96 | 7.24 | 5.97 | 3.53 | 1.69 | 1.18 | 3.97 | -0.393
14 | CC(CCc1ccc(O)cc1)NCC(O)c1ccc(O)cc1 (stereo not given) | -1.35 | 0.666 | -1 | 0.398 | 3.25 | -2.19 | 5.04 | 2.35 | 2.3 | 0.356
15 | OC(Cn1cncn1)(Cn1cncn1)c1ccc(F)cc1F | 0.884 | -0.267 | 1.06 | 1.31 | 1.3 | 1.42 | 1.54 | -0.234 | 1.91 | 0.862
16 | CC1CC(OC(=O)C(O)c2ccccc2)CC(C)(C)C1 (stereo not given) | -0.681 | 1.83 | 0.84 | 0.0624 | 1.43 | -3.88 | 10.7 | 2.02 | 0.402 | 1.8
17 | Cc1nc2n(c(=O)c1CCN1CCC(c3noc4cc(F)ccc34)CC1)CCCC2 | 2.78 | 1.21 | 3.37 | 1.08 | 3.29 | 1.84 | 0.606 | 0.111 | -0.157 | 1.25
18 | O=C(O)c1cc(=O)c2c(OCC(O)COc3cccc4oc(C(=O)O)cc(=O)c34)cccc2o1 | -1.5 | 1.34 | -1.58 | 0.155 | -0.164 | 1.99 | -1.63 | -0.417 | -0.328 | 1.77
19 | O=C(NC[C@H]1CN(c2ccc(N3CCOCC3=O)cc2)C(=O)O1)c1ccc(Cl)s1 | -0.891 | 0.377 | -0.155 | -1.03 | 0.0326 | 0.545 | 0.606 | 3.01 | -0.593 | 1.19
20 | CS(=O)(=O)c1ccc([C@@H](O)[C@@H](CO)NC(=O)C(Cl)Cl)cc1 | 7.76 | 3.94 | 4.74 | 7.6 | 16.3 | 5.24 | 15.1 | 35 | 5.62 | 20

Row | SMILES | growth inhibition [1] [%] | growth inhibition [2] [%] | growth inhibition [3] [%] | growth inhibition [4] [%] | growth inhibition [5] [%] | growth inhibition [6] [%] | growth inhibition [7] [%] | growth inhibition [8] [%] | growth inhibition [9] [%] | growth inhibition [10] [%]
21 | O=C(CCCN1CC=C(n2c(=O)[nH]c3ccccc32)CC1)c1ccc(F)cc1 | -2.81 | -3.22 | 1.35 | -2.63 | -0.994 | -4.16 | 3.11 | -2.04 | -2.84 | 0.682
22 | Cc1ccc(N(CC2=NCCN2)c2cccc(O)c2)cc1 | -5.09 | -4.29 | -2.56 | -2.27 | -2.42 | -3.2 | 1.6 | -4.67 | -4.28 | -1.14
23 | COc1cc2nc(N3CCN(C(=O)C4CCCO4)CC3)nc(N)c2cc1OC (stereo not given) | 1.51 | -0.298 | 0.774 | 0.282 | 2.19 | -0.97 | 28 | 2.95 | -1.11 | -3.7
24 | C[C@]12CC[C@@H]3c4ccc(O)cc4CC[C@H]3[C@@H]1C[C@@H](O)[C@@H]2O | -2.64 | -2.04 | -1.85 | -3.27 | -3.05 | -3.15 | 1.55 | -0.339 | -10.4 | 1.55
25 | CCCSc1ccc2[nH]c(NC(=O)OC)nc2c1 | 7.72 | 7.1 | 6.94 | 11.9 | 15.5 | 7.25 | 61.3 | 19 | -3.32 | 4.87
26 | CC1(C)O[C@@H]2C[C@H]3[C@@H]4CCC5=CC(=O)C=C[C@]5(C)[C@H]4[C@@H](O)C[C@]3(C)[C@]2(C(=O)CO)O1 | 0.656 | 2.84 | -0.564 | 3 | 2.23 | 1.78 | -4.33 | 0.0175 | -0.194 | 2.31
27 | COc1ccc2cc(CCC(C)=O)ccc2c1 | -3.29 | -0.34 | 1.11 | -2.24 | 0.174 | -2.89 | 31.7 | -0.544 | -8.13 | 3.04
28 | [Na+].[Na+].[Na+].[O]=[V]([O-])([O-])[O-] | -1.42 | 0.923 | -1.78 | 0.306 | 0.285 | -0.94 | -0.354 | -2.76 | -0.971 | 1.36
29 | CC(C)NCC(O)c1cc(O)cc(O)c1 (stereo not given) | -0.101 | 1.67 | 1.75 | 1.82 | 2.87 | -1.68 | 27.3 | 2.27 | -0.181 | -0.215
30 | CCn1cc(C(=O)O)c(=O)c2cc(F)c(N3CCNC(C)C3)c(F)c21 (stereo not given) | -4.04 | -2.84 | -0.94 | -2.66 | -4.99 | -5.88 | 9.04 | -2.28 | -4.26 | 1.13
31 | NC[C@H]1O[C@H](O[C@H]2[C@H](O)[C@@H](O[C@H]3O[C@H](CO)[C@@H](O)[C@H](N)[C@H]3O)[C@H](N)C[C@@H]2N)[C@H](N)C[C@@H]1O | -1.1 | -0.159 | -0.415 | -0.0629 | -1.03 | 1.31 | -1.87 | -0.0713 | -0.514 | -17.5
32 | CCn1cc(C(=O)O)c(=O)c2cnc(N3CCCC3)nc21 | -2.15 | -2.01 | -0.632 | -0.749 | -1.43 | 0.0128 | -2.86 | -0.463 | -0.722 | -2.7
33 | Cc1ccnc(NS(=O)(=O)c2ccc(N)cc2)n1 | 0.307 | 1.2 | -0.936 | 0.0876 | 1.13 | -0.277 | -0.552 | 0.606 | 0.117 | 1.12
34 | CS(=O)(=O)c1ccc([C@@H](O)[C@@H](CF)NC(=O)C(Cl)Cl)cc1 | 3.83 | -0.106 | 1.63 | 2.53 | 12.9 | 5.33 | 15.9 | 24.6 | 2.59 | 38
35 | CC[N+](CC)(CC)CCOc1cccc(OCC[N+](CC)(CC)CC)c1OCC[N+](CC)(CC)CC | 2.95 | 4.13 | 2.35 | 3.16 | 2.47 | 0.26 | 1.9 | -0.653 | 3.43 | -2.39
36 | CC(C)(Oc1ccc(Cl)cc1)C(=O)O | -2.6 | 1.37 | -0.722 | -1.38 | 0.448 | -2.21 | 5.23 | 0.614 | -0.459 | -0.393
37 | CC(=O)CCCCn1c(=O)c2c(ncn2C)n(C)c1=O | 0.465 | 1.18 | 0.88 | 0.578 | 2.34 | 2 | 1.61 | -0.648 | 2.85 | 0.487
38 | C[C@@H](O)[C@H]1C(=O)N2C(C(=O)O)=C(S[C@@H]3CN[C@H](C(=O)N(C)C)C3)[C@H](C)[C@H]12 | -2.93 | 0.205 | -1.37 | -0.242 | -2.33 | -3.05 | 4.4 | -2.08 | -2.04 | 0.717
39 | CN(C)CCCN1c2ccccc2CCc2ccccc21 | -0.201 | 2.87 | 0.728 | 1.54 | 6.76 | 3.35 | 3.17 | 2.4 | -0.367 | 2.4
